# Results taken from PubChem BioAssay AID588689 (Southern Research Specialized Biocontainment Screening …, 2011).
# The campaign covered roughly 340,000 compounds. About 1,000 (0.29%) were called active. Rule as the data show it: inconclusive = inhibition above about 29% without an active follow-up result; inactive = below that. These entries were drawn from the full list. Results with a measured potency or affinity are listed apart.
# Target: Genome polyprotein (Dengue virus type 2 (strain 16681-PDK53)) (UniProt P29991)
# Assay: Dengue-2 NS5 methyltransferase inhibitors, primary screen, biochemical, confirmation dose response (AID 588689)
# Conditions: Dengue-2 NS5 methyltransferase capping enzyme assay, at 25 µM, stronger effect = higher value
SMILES,inhibition,inhibition (measured here: pilot screen replicate inhibition) [%]
COc1ccc2sc(N(CCCN(C)C)C(=O)c3ccc(C(=O)c4ccccc4)cc3)nc2c1,0% (inactive),–
CN(Cc1ccccc1F)C(=O)C1CCCN(C(=O)c2ccc(Cl)cc2)C1 (stereo unspecified),3.62% (inactive),–
COc1ccc(NS(=O)(=O)c2ccc3c(c2)N(C(C)=O)CCS3)cc1,-7.87% (inactive),–
CCOc1nc(C)ccc1-c1noc(C)n1,0% (inactive),–
COCc1c(Br)c(C)nc(OCC(=O)O)c1C#N,0.8% (inactive),–
CCCCN(C(=O)CCC(=O)Nc1cc(C)on1)C(C(=O)NC1CCCC1)c1ccc(F)cc1 (stereo unspecified),-14.2% (inactive),–
N#Cc1cc2c(nc1SCc1cccc(Cl)c1)CCCCC2,4.4% (inactive),–
Cc1ccc(C(=O)OCC(=O)N2CCC(C)CC2)cc1S(=O)(=O)N1CCCCC1,-4.55% (inactive),–
CCCCSC1=N/C(=C/c2ccsc2)C(=O)N1c1ccccc1,-1.97% (inactive),–
Fc1cccc(COc2ccccc2C(=S)N2CCCC2)c1,-5.22% (inactive),–
Cc1[nH]c2ccccc2c1C(C[N+](=O)[O-])c1cccc(O)c1 (stereo unspecified),-3.77% (inactive),–
CCS(=O)(=O)Nc1c(C(=O)O)[nH]c2ccccc12,-0.33% (inactive),–
C#CCOCCOCCOCCNc1nc(N2CCN(C(=O)[C@H](CO)n3cc([C@@H](N)C(C)C)nn3)CC2)nc(N2CCN(C(=O)[C@H](CCCCN)n3cc([C@@H](N)[C@H](C)CC)nn3)CC2)n1,0% (inactive),–
Cc1ccsc1/C=N/NC(=O)c1ccncc1,-0.74% (inactive),–
Cc1ccc(/C=N/NC(=O)c2ccncc2)cc1,-7.15% (inactive),–
Cn1c(=O)c(/C(N)=N/OC(=O)c2ccccc2)cn(-c2ccccc2)c1=O,0% (inactive),–
Cc1nc2nc(C)c(NS(=O)(=O)c3ccc(C4CCCCC4)cc3)c(=O)n2[nH]1,-5.01% (inactive),–
CCc1nc2nc(C)c(NS(=O)(=O)c3ccc(C4CCCCC4)cc3)c(=O)n2[nH]1,7.51% (inactive),–
Cc1cc(Br)ccc1NC(=O)c1ccc(-n2cncn2)c([N+](=O)[O-])c1,5.79% (inactive),–
O=C(CCCCCNc1nc(=S)[nH]c2ccccc12)NCCC1=CCCCC1,-4.45% (inactive),–
CCCCn1c(N)c(N(CC(C)C)C(=O)C2CCCO2)c(=O)[nH]c1=O (stereo unspecified),-0.74% (inactive),–
COc1cc2c(cc1OC)C1c3ccc(OC)c(OC)c3OCC1(O)C2 (stereo unspecified),3.23% (inactive),–
CCOc1ccc(NC(=O)CN(C)C(=O)c2ccncc2)cc1OCC,4.54% (inactive),–

SMILES,inhibition,inhibition (measured here: pilot screen replicate inhibition) [%]
O=C(CCOc1ccccc1)N1CCCC(Nc2ccccc2)C1 (stereo unspecified),-3.45% (inactive),–
COc1cccc(CNC(=O)[C@H](C)NC(=O)C2CCN(S(=O)(=O)c3ccccc3)CC2)c1,-6.35% (inactive),–
CC12CCC(=O)N1C(C(=O)Nc1nccs1)CS2 (stereo unspecified),-5.93% (inactive),–
O=C(O)CSc1nc(-c2ccccc2)nc2c1oc1ccccc12,5.73% (inactive),–
Cc1nc(SCC(=O)O)c2oc3ccccc3c2n1,-1.65% (inactive),–
CC(C)(C)c1ccc(C(=O)Nc2c3c(nn2C(C)(C)C)CS(=O)(=O)C3)cc1,-9.75% (inactive),–
CCCOC(=O)CSC1=C(C#N)C(c2ccccc2OC)C(C#N)C(=O)N1 (stereo unspecified),-15.9% (inactive),–
CNC(=O)CC1C(=O)N(C)C(=S)N1NC(=O)c1ccccc1 (stereo unspecified),2.33% (inactive),–
COc1cc(C)ccc1OCCOc1ccccc1Cl,-4.77% (inactive),–
COc1cc(CO)cc(Br)c1OCC(=O)O,-12.1% (inactive),–
CCc1ccc(N=C2NC(=O)/C(=C/c3ccc(OCC(=O)O)c(OC)c3)S2)cc1,-3.47% (inactive),–
Cc1ccc(S(=O)(=O)NCCC(=O)Nc2nccs2)cc1,-0.76% (inactive),–
Cc1cccc(N(CC(=O)Nc2ccccc2-c2ccccc2)S(=O)(=O)c2ccccc2)c1C,1.45% (inactive),–
CC(C)(C)c1csc(CS(=O)(=O)c2ccccn2)n1,-4.67% (inactive),–
Cc1ccc(NC(=O)c2ccc(S(=O)(=O)Nc3c(C)n(C)n(-c4ccccc4)c3=O)cc2)nc1,-5.09% (inactive),–
CSc1nnc(-c2ccccc2)c(-c2ccccc2)n1,-5.41% (inactive),–
Cc1cccc(NC(=O)CSc2nnc(-c3ccco3)o2)c1C,3.22% (inactive),–
Cc1cccc(NC(=O)CSc2nnc(-c3ccco3)c(-c3ccco3)n2)c1,25.8% (inactive),–
O=C(CSc1nnc(-c2ccco2)c(-c2ccco2)n1)c1ccccc1,29.5% (inactive),–
Cc1ccc(NC(=O)CSc2nnc(-c3ccco3)c(-c3ccco3)n2)cc1,14.3% (inactive),–
Cc1ccccc1NC(=O)CSc1n[nH]c(-c2ccco2)n1,0.76% (inactive),–
COc1cccc(NC(=O)c2ccc3c(O)c(S(=O)(=O)c4ccccc4)c(=O)[nH]c3c2)c1,4.09% (inactive),–
CCCCn1c(N)c(N(CC(C)C)C(=O)CC2CCCCC2)c(=O)[nH]c1=O,-11.5% (inactive),–

SMILES,inhibition,inhibition (measured here: pilot screen replicate inhibition) [%]
C[C@@H]1CC2[C@@H]3CC[C@H]4CC(=O)CC[C@]4(C)C3=CC[C@]2(C)[C@@]1(O)C(=O)CO (stereo partly specified),-1.96% (inactive),–
CC1=C(C(=O)Nc2cccc(C(=O)NC(C)c3ccccc3)c2)SCCO1 (stereo unspecified),-4.13% (inactive),–
CCOc1cc(C(=O)O)cc(Cl)c1OCC#N,-2.72% (inactive),–
CCOc1cc(C=O)cc(Cl)c1OCC(N)=O,-2.73% (inactive),–
O=c1[nH]c2ccc(S(=O)(=O)N3CCN(Cc4ccccc4)CC3)cc2[nH]c1=O,-2.74% (inactive),–
CC(=O)Nc1ccc(-c2csc(NC(=O)C3CCN(S(=O)(=O)c4cccs4)CC3)n2)cc1,-5.78% (inactive),–
Cc1ccc(N2C(=O)c3ccc(C(=O)O)cc3C2=O)cc1C,9.14% (inactive),–
Cc1ccc(N2C(=O)c3ccccc3C2=O)cc1C,-5.39% (inactive),–
COC(=O)c1c(C(=O)OC)c(-c2ccccc2)n2c1CCC2,1.6% (inactive),–
O=C(O)/C(=C\c1ccc(Cl)c([N+](=O)[O-])c1)c1ccc(S(=O)(=O)N2CCCC2)s1,0.37% (inactive),–
O=C(O)/C(=C/c1ccc(Cl)c([N+](=O)[O-])c1)c1ccc(S(=O)(=O)N2CCCCC2)s1,15.9% (inactive),–
O=C(CN1C(=O)C2CCCCC2C1=O)OCC(=O)c1ccc(Cl)s1 (stereo unspecified),-7.27% (inactive),–
O=S(=O)(c1ccc(=S)[nH]c1)N1CCOCC1,-8.4% (inactive),–
COC(=O)c1cccc(NC(=O)C2CCCN2C(=O)c2cccs2)c1 (stereo unspecified),-0.73% (inactive),–
Cc1cc(C(=O)N/N=C2/CC(C)CC(C)(C)C2)c(C)o1 (stereo unspecified),-5.92% (inactive),–
CC1(C)CC(=O)C2=C(C1)c1c(ccc3ccccc13)NC2c1ccco1 (stereo unspecified),-4.19% (inactive),–
CC1(C)CC(=O)C2=C(C1)c1c(ccc3ccccc13)NC2c1ccc(C(=O)O)cc1 (stereo unspecified),2.04% (inactive),–
COc1ccc(S(=O)(=O)N2CCN(c3ccccc3OC)CC2)cc1C(=O)N1CCCCC1,-9.14% (inactive),–
O=C(COc1ccc(Br)cc1)NNC(=S)NC(=O)c1ccccc1[N+](=O)[O-],10.8% (inactive),–
Cc1ccccc1OCC(=O)NNC(=S)NC(=O)c1ccccc1[N+](=O)[O-],-8.89% (inactive),–
Cc1ccsc1CN(C)Cc1nc(C2CC2)no1,1.78% (inactive),–
COc1ccccc1NS(=O)(=O)c1ccc(N/N=C/c2c(C)nn(-c3ccccc3)c2N2CCCC2)c([N+](=O)[O-])c1,0.96% (inactive),–
CCOc1cccc(C=NNc2ccc(S(=O)(=O)Nc3ccccc3C(=O)O)cc2[N+](=O)[O-])c1O,9.55% (inactive),–

SMILES,inhibition,inhibition (measured here: pilot screen replicate inhibition) [%]
CCOc1ccc(C=NNc2ccc(S(=O)(=O)Nc3ccccc3C(=O)O)cc2[N+](=O)[O-])cc1OC,7.77% (inactive),–
CSc1ccc(C=NNc2ccc(S(=O)(=O)Nc3ccccc3C(=O)O)cc2[N+](=O)[O-])cc1,18.3% (inactive),–
CCN(Cc1ccccc1)C(=O)c1ccc(C(=O)N(CC)Cc2ccccc2)cc1,-1.55% (inactive),–
CCc1nc(SCc2ccccc2)n[nH]1,8.1% (inactive),–
Cc1cc(C(F)(F)F)c(C#N)c(SCC(=O)NC(C)(C)C)n1,-2.7% (inactive),4.83
COc1cccc(O)c1CN1CCC(n2nccc2NC(=O)c2ccc3c(c2)OCO3)CC1,-3.24% (inactive),–
CCCCSc1n[nH]c(N)n1,-2.73% (inactive),–
COc1cccc(NC(=O)Cc2nnc(SCC(=O)NC3=NCCS3)n2C)c1,-1.78% (inactive),–
CCOc1cc(C(=O)N2CCN=C2SC)cc(OCC)c1OCC,-0.73% (inactive),–
CCCCCCN1C[C@H](n2cc(C3CC3)nn2)[C@@H](O)C[C@@H]1c1ccc(C)cc1,0% (inactive),–
COc1ccc(NC2=NCCC(=O)N2Cc2cccs2)cc1,3.14% (inactive),–
CN(C)/N=C/c1c(O)ccc2ccccc12,10.4% (inactive),–
OCC(CO)(CO)N=Cc1c(O)ccc2ccccc12,24.8% (inactive),–
COc1ccc(NC(=O)/C=C/c2ccccc2)c([N+](=O)[O-])c1,-2.2% (inactive),–
CC(=O)N1c2ccccc2NC2=C(C(=O)CCC2)C1c1ccco1 (stereo unspecified),9.11% (inactive),–
CCn1c(C)cc(/C=C2/SC(=S)N(CC(=O)O)C2=O)c1C,-89.8% (inactive),–
O=C(O)CCN1C(=O)/C(=C\c2ccc(OCc3ccccc3)c(OCc3ccccc3)c2)SC1=S,8.45% (inactive),–
O=[N+]([O-])c1ccc(COc2ccc(Br)cc2CN2CCOCC2)cc1,-3.16% (inactive),–
Cn1cccc1/C=C1\SC(=S)N(CC(=O)O)C1=O,-7.69% (inactive),–
O/N=C/c1cc(Br)ccc1OCc1ccc(F)cc1,-7.14% (inactive),–
Cn1cccc1/C=C1/SC(=S)N(CC(=O)O)C1=O,3.63% (inactive),–
